Pol iota inh: inhibitors of human DNA polymerase iota | Pol iota fluorescent replication assay, 10 min | Potency, µM (top dose mostly 115 µM), inactives show at the top dose activity, negative = inhibition, hits mostly inhibitors | 390,000 tested, 1% active; note: potency is the fitted concentration of half-maximal effect
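Pol iota at 10 nM preincubated 15 min with compounds at room temperature; reaction started with fluorescent substrate, 50 nM final. Fluorescence read kinetically at 0 and 10 min; buffer-only wells as negative control.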
POLB inh: DNA polymerase beta (human) inhibition; AID 485314; Potency, µM (series often up to 114 µM), for the others: top-dose activity change, negative = inhibition, hits mostly inhibitors; 340,000 tested, 1.3% active; Pol beta primer extension/strand displacement, fluorescence kinetic; note: potency is the fitted concentration of half-maximal effect; % is set by controls: 0 for no effect and ±100 for the full control effect
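Curves were derived by four-parameter Hill fits of normalized qHTS data. The kinetic fluorescent primer-extension read was taken at 0 and 10 min after 50 nM substrate, following a 15 min room-temperature preincubation of 10 nM enzyme with compounds.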
WRN inhibitor: blocks human WRN helicase; Q14191; WRN helicase unwinding, fluorescent forked duplex, kinetic; Potency, µM (doses to about 114 µM), for inactives: at the highest dose activity change, negative = inhibition, actives largely listed as inhibitors; 360,000 tested, 0.46% active; AID 651768; note: potency is the fitted concentration of half-maximal effect; % is set by controls: 0 for no effect and ±100 for the full control effect; nearly all actives have a fitted effect of over 55% in size
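WRN at 20 nM final preincubated with compound 15 min at room temperature; reaction started with 100 nM fluorophore/quencher forked duplex oligonucleotide and 2 mM ATP final. Unwinding followed kinetically by red fluorescence (ex 525, em 598 nm).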
POLH inh: DNA polymerase eta (human) inhibition | Potency, µM (doses to about 114 µM), without a hit: top-dose activity change, negative = inhibition, most hits filed as inhibitors | AID 588591 | recombinant Pol eta, fluorescent DNA replication assay | 390,000 tested, 1.2% active; note: potency is the fitted concentration of half-maximal effect; % is set by controls: 0 for no effect and ±100 for the full control effect
Target sequence (Q9Y253 whole entry, looked up): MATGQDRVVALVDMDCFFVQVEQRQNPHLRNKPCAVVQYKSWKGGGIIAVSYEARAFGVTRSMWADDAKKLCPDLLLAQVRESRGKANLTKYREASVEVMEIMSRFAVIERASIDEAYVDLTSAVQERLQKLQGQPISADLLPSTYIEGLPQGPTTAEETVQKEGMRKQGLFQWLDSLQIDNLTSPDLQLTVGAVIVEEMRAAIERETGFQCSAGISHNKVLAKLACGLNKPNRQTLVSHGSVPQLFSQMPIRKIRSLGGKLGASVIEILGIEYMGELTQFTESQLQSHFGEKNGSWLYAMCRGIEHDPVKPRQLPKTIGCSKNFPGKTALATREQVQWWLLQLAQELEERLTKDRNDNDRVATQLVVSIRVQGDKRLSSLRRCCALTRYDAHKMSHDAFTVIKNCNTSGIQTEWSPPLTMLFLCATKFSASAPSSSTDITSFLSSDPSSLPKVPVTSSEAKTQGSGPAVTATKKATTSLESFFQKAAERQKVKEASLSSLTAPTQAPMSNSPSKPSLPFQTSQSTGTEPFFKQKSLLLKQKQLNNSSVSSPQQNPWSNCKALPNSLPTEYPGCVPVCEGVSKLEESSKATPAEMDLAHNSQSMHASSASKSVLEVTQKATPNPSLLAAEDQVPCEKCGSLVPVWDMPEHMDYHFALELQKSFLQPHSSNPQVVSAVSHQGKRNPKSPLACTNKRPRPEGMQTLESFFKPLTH
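Fluorescent replication assay: 50 nM final substrate added after a 15 min room-temperature compound preincubation with 10 nM enzyme. Signal taken at 0 min and again at 10 min.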
PI5P4Ka inh: PI5P4K alpha (human) kinase inhibition; 330,000 tested, 1.2% active; max response, %; AID 652105; P48426; PI5P4Kalpha enzyme, ADP-Glo luminescence, 60 min; active compounds read low; active = max response of -50% or lower; inconclusive = between -30% and -50%; inactive = -30% or higher; note: value at the top dose of about 77 µM; % is set by controls: 0 for no effect and ±100 for the full control effect
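Luminescence from ADP-Glo served as readout of PI5P4Kalpha activity in a qHTS format. Reaction: enzyme, substrate, compound, ATP at 5 microM final, 60 min at RT.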
POLK inh: DNA polymerase kappa (human) inhibition. 400,000 tested, 0.53% active. Potency, µM (top dose mostly 107 µM), for inactives: at the top dose activity, negative = inhibition, usual class: inhibitors. AID 588579. purified Pol kappa, fluorescent DNA synthesis assay, 10 min. Q9UBT6; note: potency is the fitted concentration of half-maximal effect; % is set by controls: 0 for no effect and ±100 for the full control effect
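10 nM Pol kappa preincubated 15 min at room temperature with compounds, then reaction started with substrate at 50 nM final. Fluorescence read kinetically at 0 and 10 min; buffer-only wells served as negative control.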
* = called active by the depositor; ? = inconclusive; nt = no result shown; ! = not active in a repeat; [ ] = remark or other dose. Sampled rows, rich in hits. Any-hit rate of the full collection: about 2.8%. Unless noted, calls come from the whole dose curve; as a rule, active = well fitted curve in the direction sought with a large enough effect; inconclusive = small, poorly fitted or top-dose-only effect, or another doubt; inactive = no such curve, though single readings can be large; an effect the other way counts as inactive or inconclusive.

SMILES	Pol iota inh	POLB inh	WRN inhibitor	POLH inh	PI5P4Ka inh	POLK inh
CCCCN(C(=O)Cn1ncc(Cl)c(Cl)c1=O)c1c(N)n(CC(C)C)c(=O)[nH]c1=O	16µM*	22µM*	-34%	28µM*	-52*	71µM*
NS(=O)(=O)c1ccc(-c2cccc(/C=C3\SC(=O)NC3=O)c2)cc1	?	?	-16%	-18%	-56*	-10%
O=C(O)CN1C(=O)/C(=C\c2cccc(OCc3ccc(Cl)cc3)c2)SC1=S	?	?	?	50µM*	2	-31%
COc1ccc(-c2noc(-c3ccc(NC(C)c4ccccc4)c([N+](=O)[O-])c3)n2)cc1OC (centres undefined)	55%	32µM*	nt	-18%	nt	-10%
Cc1ccc(CNC(=O)[C@H](C)[C@H]2C[C@]2(C)[C@H](NC(=O)OCc2ccccc2)c2ccccc2)o1	?	-6%	-11%	-10%	-52*	-14%
O=C(Nc1ccccc1N1CCOCC1)c1cc(-c2ccco2)nc2ccccc12	?	14µM*	-15%	?	?	-41%
CCN(CC)c1ccc(C(=O)NCc2ccc3c(c2)CCN3C(=O)c2ccc(F)cc2)cc1	20%	3%	nt	79µM*	nt	-12%[60.1 µM]
Cc1cc2nc(NC(=O)C3(C)CCCN(C(C)C)C3)[nH]c2cc1C (centres undefined)	nt	nt	0%	nt	1	nt
C=CCn1c(SCC(=O)c2ccccc2)nnc1-c1ccc2c(c1)OCO2	?	50µM*	-53%	-6%	-23	-16%
CCCNC(=O)c1c(NC(=O)c2ccccc2F)sc2c1CCCCC2	15%	26%	nt	2%	nt	2%
Cc1oc(-c2cccc(Cl)c2)nc1CS(=O)(=O)CC(=O)NC(C)CCc1ccccc1 (centres undefined)	89µM*	-6%	nt	-8%	nt	-8%
N=C1C(c2nc3ccccc3[nH]2)=C(O)CN1c1ccc(CC(=O)O)cc1	?	-17%	-23%	79µM*	nt	-12%
Cc1ccc(NC(=O)C2(C)CCN2C(=O)Cc2ccccc2Cl)cc1C (centres undefined)	nt	nt	-6%	nt	10	nt
CCOc1ccc(NC(=O)Cn2sc3nc(C)cc(C)c3c2=O)cc1	?	1%	20µM*	-13%	-71*	-13%
COc1cc(-n2nc(C)c3c2OC(N)=C(C#N)C3c2ccccc2)c(Cl)c(Br)c1O (centres undefined)	?	1%	-29%	?	-57*	-19%
O=S(=O)(O)c1ccc2c(c1)-c1nc-2nc2[nH]c(nc3nc(nc4[nH]c(n1)c1ccc(S(=O)(=O)O)cc41)-c1ccc(S(=O)(=O)O)cc1-3)c1ccc(S(=O)(=O)O)cc21	nt	nt	nt	nt	nt	-94%[60.1 µM]
CC(=O)Oc1ccc2c(=O)c(/C=N/c3cc(=O)[nH]c(=S)[nH]3)coc2c1	?	-17%	-26%	?	-91*	-22%
CCOc1ccc(S(=O)(=O)N2CCN(c3cccc(C(F)(F)F)c3)CC2)cc1OCC	?	9%	nt	-10%	nt	-2%
O=C(Cn1nc(C(=O)O)c2ccccc2c1=O)Nc1ccc(Cl)c(S(=O)(=O)N2CCOCC2)c1	78%	nt	-30%	9%	-12	-11%
N=c1oc2c3c4c(cc2cc1C(=O)Nc1ccccc1)CCCN4CCC3	62%	12%	56µM*	-12%	2	-13%
O=C(N/N=C/c1ccccc1C(=O)O)c1cc(-c2ccc3c4c(cccc24)CC3)n[nH]1	56%	56µM*	-31%	?	-11	-4%
Cc1ccc2c(c1)CCCN2C(=O)c1cnn2c1NC(=C1CC1)C=C2C(F)F	-2%	nt	nt	nt	nt	-6%
O=C(NN=C1CCN(Cc2ccccc2)CC1)c1cc2ccccc2cc1O	79µM*	-108%	1%[11.6 µM]	?	?	?
COc1ccc(S(=O)(=O)Nc2cccc(-c3ccc(N4CCCCCC4)nn3)c2)cc1	9%	-10%	nt	-16%	nt	-12%[60.1 µM]
COc1ccc(S(=O)(=O)NCCSCc2ccco2)cc1OC	45µM*	40µM*	-2%[11.6 µM]	?	nt	-27%
COc1cc(OC)cc(C(=O)Nc2nc(-c3nnn(-c4ccc(F)c(Cl)c4)c3C)ns2)c1	?	3.2µM*	nt	-13%	nt	10%
O=C(Cc1cccs1)Nc1cccc([N+](=O)[O-])c1	?	25µM*	-31%[57.1 µM]	?	?	-29%
Cc1cc(/C=C2/C(=O)NN(c3ccccc3)C2=O)c(C)n1-c1ccc(O)cc1	-9%	8%	-19%	-8%	-20	-12%
COC(=O)C1=C(O)/C(=C\c2ccc(CNC(=O)C(=O)Nc3ccc(C)cc3)o2)N=C1C	?	?	?	?	-12	-43%
